According to PMC12136788:
Residue numbers refer to the chain shown, from its start. Over roughly 24,000 sequences, “enrichment r” has its median near 0.99; the highest 2% begin near 3.7. The sample holds the highest values, similar sequences and a random draw of the others, so the mix is not that of the screen.

T1: UNK ZnF1-3 (human, UniProt Q9C0B0 31-174)
T1 sequence: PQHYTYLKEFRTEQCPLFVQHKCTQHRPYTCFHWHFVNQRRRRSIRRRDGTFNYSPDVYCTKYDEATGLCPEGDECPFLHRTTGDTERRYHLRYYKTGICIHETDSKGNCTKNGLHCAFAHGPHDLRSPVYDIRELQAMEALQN

B1: 176631152_176631272_1200_CDS_ENSG00000165671_ENST00000439151|human|control|control (ssRNA)
RNA: GGGAGUUCUACAGUCCGACGAUCUUUCUGUUUCCCUCUUCUCCUAAGGACAGGUAGCUCUUCGAAUUGAUGUCUGCCUUCAAACAUGACGAUUGCUUUUCCAGCCACCCAGGCUCUCUCAGAAGGAUCUCCAAAAGCCUCCACCAACAGAGGAUUGAGCAUCA
B2: chr2:42509997:42509998:+_ENSG00000143924_ENST00000318522|hu_mus|hu_hu_hu_mus_True|38_108 (ssRNA)
RNA: GGGAGUUCUACAGUCCGACGAUCUCGCUGAGUUCUCUCCUCAUAAUUAAACAGGACUACCACUGAGGCGAUAAAAUAAACUAUCUCCCCUGUGGGAAGAAGGUAAACAUUCGCUCUACAGUCCUUUCCUCGAUAACCGUAUACCAACAGAGGAUUGAGCAUCA
B3: chr5:72798899:72798900:+_ENSG00000145741_ENST00000335895|hu_mus|motif|central (ssRNA)
RNA: GGGAGUUCUACAGUCCGACGAUCGGGUGCUUUUCCAUCCACAGAUUGUUUGGGCAGAGCUUCAGCCAGUCUCCUUAAACGGGUCAGGCUGUCUGCACCAAGCUGGUUGAGGAUGCUGGGAAGCAUUUCUGUCAGCUGCUUUGUCAACAGAGGAUUGAGCAUCA
B4: 160239608_160243617_1107_3pUTR_ENSG00000186432_ENST00000334256|human|control|control (ssRNA)
RNA: GGGAGUUCUACAGUCCGACGAUCAGGAACUAUUCCAGAGUCUAUUACCAUCUGUAUUUGUUCAUUGCCAGCAUCAGUAAGGUAAGAGAGGGCCCAGACUGUGUCUACCAGUAUAUUUACAUCUGUGUGAUGAAUUAAAACACACAACAGAGGAUUGAGCAUCA
B5: chrX:71099370:71099371:-_ENSMUSG00000031391_ENSMUST00000102871|mus_hu|FALSE|FALSE (ssRNA)
RNA: GGGAGUUCUACAGUCCGACGAUCUUUAUUUUUCCUGGGAUGGGUUCAUCAAAGCUAAUUGCUAUCAAUCCUAGAAACCACCUAGGGACUCAGACAUCUGCCUACACACUAGUGGCGUAAAGGGAAGGACAGGGGUACAAACUUCAACAGAGGAUUGAGCAUCA
B6: chr8:29927545:29927546:-_ENSG00000133872_ENST00000521265|hu_mus|FALSE|FALSE (ssRNA)
RNA: GGGAGUUCUACAGUCCGACGAUCAGAGGACUCGUAGCCUUCACAGCUCACCACAGUUUUGCCAAAUUUGUAUGCAAUAUCCAAGUCGGUCUUACAUUCCCACUGUACAUCGUAGCCAUCCCAGCCUUUGUUCUGGCACUGUAUCAACAGAGGAUUGAGCAUCA
B7: chr14:63839279:63839280:-_ENSG00000154001_ENST00000337537|hu_hu|FALSE|FALSE (ssRNA)
RNA: GGGAGUUCUACAGUCCGACGAUCUUAAAAGGAAAAAAGGAAAACAAGGAAAAAAAACCACCCCAAACCCCAAAAAACUCUAAACACUUAAAAAUGCCAAUAACAUCCAUACAUCCCUUUCCCAUCCCACCCUCAUCCCCACAACAACAGAGGAUUGAGCAUCA
B8: chr1:66486067:66486068:+_ENSMUSG00000015222_ENSMUST00000077355|mus_hu|FALSE|FALSE (ssRNA)
RNA: GGGAGUUCUACAGUCCGACGAUCUUAUCCAGGUCCCAAAUGUUAAUAACUUAAUUGAAUCUUUCUUCCCAUUUAUACAAAAUAACACUUUAAAAAAACUUAUUUCUUACAUGCUCUUCCCUUCCUGCAAUCAGACUCCUUGGUCAACAGAGGAUUGAGCAUCA
B9: chr15:98568902:98568903:-_ENSMUSG00000051853_ENSMUST00000053183|mus_hu|FALSE|FALSE (ssRNA)
RNA: GGGAGUUCUACAGUCCGACGAUCGGCCAGGGAAAUGAAUACAUUUUUAAAUGAAAUAGAACCUCCAACACCCCCCCCACAACCACCACACACAAACACACCCACACCCAUAUACACACACACUCACACACACACACAGGCCUACAACAGAGGAUUGAGCAUCA
B10: chr7:135832672:135832673:+_ENSMUSG00000042105_ENSMUST00000118605|mus_mus|FALSE|FALSE (ssRNA)
RNA: GGGAGUUCUACAGUCCGACGAUCCACGCCAAAAAUUCCAUCACGACACAAUUUUUACACACACACCAAAAAACAAAAAAAACAAAAAAAAAAAAAAAAAACCCAAAAAACAAAAAACCCUACAGUGUCACUUCCAUCCUGCCUCAACAGAGGAUUGAGCAUCA
B11: chr3:151883435:151883436:+_ENSMUSG00000028034_ENSMUST00000166984|mus_mus|motif|central (ssRNA)
RNA: GGGAGUUCUACAGUCCGACGAUCCAUUUCUCCAUUUCUUCCUAUUACAAUGCCAACAGCAAAUCUUGGAAUUGGGACAUCGGUCCCUUCAUUGCCUCCUAUUCUUGAGCCAUACUCAUUCCGCACUUCUCUGAAACCACCUUGCAACAGAGGAUUGAGCAUCA
B12: chr7:26237324:26237325:-_ENSG00000122566_ENST00000356674|hu_mus|FALSE|FALSE (ssRNA)
RNA: GGGAGUUCUACAGUCCGACGAUCCUCAUAGUAGUUUCUCAAACUUUCUUCUGUGGUUUCAAAGCUUAAGCCACCAAUAAAGAGCUUUCGGAACUGUUCCUUUUCUCUCUUUUUCCUCUCCAAAGGAACAGUUUCUAAAGUUUUCAACAGAGGAUUGAGCAUCA
B13: chr14:63839279:63839280:-_ENSG00000154001_ENST00000337537|hu_hu|motif|central (ssRNA)
RNA: B7 RNA with U80G, A81G
B14: chr1:225611761:225611762:-_ENSG00000143815_ENST00000272163|hu_mus|hu_hu_hu_mus_True|38_98 (ssRNA)
RNA: GGGAGUUCUACAGUCCGACGAUCCCAGGCCAUCGGCCUCUUACCACUUCACCCUCAACAAACUUCCUACUUGGCAUUUUCUAAAAUUAGUCUGGCCCAGGUUCCGGGGGAACUCCAGCCACUCCAGGACAGUCACCAGCAGCCCAACAGAGGAUUGAGCAUCA
B15: chr1:225611761:225611762:-_ENSG00000143815_ENST00000272163|hu_mus|hu_hu_hu_mus_True|38_48 (ssRNA)
RNA: B14 RNA with U41G, G89A, U90C, G94C, C95G

target: T1, UNK ZnF1-3; assay: nsRBNS (natural sequence RNA bind-n-seq); RBNS binding buffer (assumed for nsRBNS): 25 mM Tris pH 7.5, 150 mM KCl, 3 mM MgCl2, 0.01% Triton X-100, 500 ug/ml BSA, 20 U/ml SUPERase-In, 4 C; UNK is unkempt and MSI1 is Musashi-1; names of the RNAs are library labels; protein concentration not given here; high values mean tight binding

Binder | binding signal [enrichment R]
B1 | 0.923
B2 | 1.03
B3 | 0.508
B4 | 1.37
B5 | 0.995
B6 | 0.8
B7 | 4.18
B8 | 1.42
B9 | 3.59
B10 | 11.5
B11 | 0.909
B12 | 0.272
B13 | 3.96
B14 | 1.5
B15 | 1.33
